Sampled rows, rich in hits. Any-hit rate of the full collection: about 7.6%.
KCNH2 WT inh: qHTS for Inhibitors of KCHN2 3.1: Wildtype qHTS; Voltage-gated inwardly rectifying potassium channel KCNH2 (Homo sapiens), Q12809; U2OS, BacMam KCNH2, thallium flux FluxOr; active compounds read low; activity change, % at 1.84 µM; 0.37% of 340,000 active; AID 720551, 2013;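 active means maximum activity change below -70%; inconclusive means maximum activity change between -70% and -50%; inactive means maximum activity change above -50%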
Target sequence (Q12809 whole entry, looked up): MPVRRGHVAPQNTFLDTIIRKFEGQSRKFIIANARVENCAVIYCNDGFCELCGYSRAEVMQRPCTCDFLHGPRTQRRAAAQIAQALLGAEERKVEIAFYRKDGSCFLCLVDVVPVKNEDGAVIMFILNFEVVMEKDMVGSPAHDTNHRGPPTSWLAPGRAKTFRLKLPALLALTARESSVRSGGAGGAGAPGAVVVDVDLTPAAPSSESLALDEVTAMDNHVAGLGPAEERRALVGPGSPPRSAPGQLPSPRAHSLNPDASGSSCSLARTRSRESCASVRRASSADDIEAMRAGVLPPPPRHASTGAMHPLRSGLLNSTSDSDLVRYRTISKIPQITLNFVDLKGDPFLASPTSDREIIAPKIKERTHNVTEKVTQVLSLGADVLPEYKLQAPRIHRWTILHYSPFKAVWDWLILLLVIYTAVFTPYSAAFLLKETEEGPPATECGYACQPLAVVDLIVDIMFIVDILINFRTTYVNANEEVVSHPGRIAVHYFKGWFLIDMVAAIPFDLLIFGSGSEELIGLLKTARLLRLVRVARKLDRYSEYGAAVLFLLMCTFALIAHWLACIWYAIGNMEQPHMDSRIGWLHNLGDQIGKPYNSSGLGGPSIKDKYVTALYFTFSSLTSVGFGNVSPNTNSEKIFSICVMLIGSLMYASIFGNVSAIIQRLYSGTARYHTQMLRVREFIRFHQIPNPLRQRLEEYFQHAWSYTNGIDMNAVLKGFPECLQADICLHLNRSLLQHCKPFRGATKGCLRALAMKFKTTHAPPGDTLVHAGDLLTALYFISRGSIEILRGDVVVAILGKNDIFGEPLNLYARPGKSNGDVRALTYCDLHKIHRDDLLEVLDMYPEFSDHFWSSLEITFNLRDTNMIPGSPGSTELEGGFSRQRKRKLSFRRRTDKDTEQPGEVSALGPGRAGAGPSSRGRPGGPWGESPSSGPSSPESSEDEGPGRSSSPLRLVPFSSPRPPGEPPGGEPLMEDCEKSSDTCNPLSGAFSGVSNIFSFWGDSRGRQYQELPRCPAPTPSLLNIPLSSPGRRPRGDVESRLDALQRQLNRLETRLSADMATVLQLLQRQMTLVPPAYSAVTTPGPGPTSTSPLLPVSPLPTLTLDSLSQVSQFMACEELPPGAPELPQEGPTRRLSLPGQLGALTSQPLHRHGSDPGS
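U2OS cells were transduced with wild-type KCNH2 virus (2.03 x 10^8 / mL) for 4 h at room temperature, then cultured overnight at 37 C. Thallium flux was read with FluxOr dye. Rate constants were normalized to DMSO controls.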
KB-3-1 cytotox: qHTS assay for MDR1-selective chemotherapeutics: Primary screen using the parental adenocarcinoma cell KB-3-1; KB-3-1 viability, CellTiter-Glo ATP luminescence, 72 h; Potency, µM (highest dose often 46.1 µM), hits mostly cytotoxic; 1.4% of 400,000 active; AID 1347075, 2019; further: nearly all actives have a fitted effect of over 60% in size
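KB-3-1 cells, DMEM (no phenol red) + 10% FBS; compound by pin transfer, 72 h, 37 °C. Readout: CellTiter-Glo luminescence after 10 min. Data normalized, curve-fitted.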
KB-V1 MDR tox: qHTS assay for MDR1-selective chemotherapeutics: Primary screen using the drug-selected MDR subline cells KB-V1; 3.4% of 400,000 active; KB-V1 MDR cells viability, CellTiter-Glo, 72 h; Potency, µM (doses to about 46.1 µM), usual class: cytotoxic; further: nearly all actives have a fitted effect of over 60% in size
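Drug-selected KB-V1 cells, grown in DMEM lacking phenol red with 10% FBS, receive compound titrations; after three days at 37 degrees C, surviving cell ATP is quantified by CellTiter-Glo luminescence and responses normalized and curve-fitted.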
SW480 rerep: A quantitative high throughput screen for small molecules that induce DNA re-replication in SW480 colon adenocarcinoma cells; SW480 DNA re-replication, Hoechst DNA content imaging, 48 h; Potency, µM (top dose mostly 46.1 µM), hits mostly activators; 1.8% of 340,000 active; further: nearly all actives have a fitted effect of over 55% in size
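Cells (250 per well) received 23 nL compound or DMSO by pin tool and were kept 48 hr at 37 C, 5% CO2. Nuclei were then stained with Hoechst for 40 min and scanned for DNA content.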
KCNH2 3.1 block: qHTS for Inhibitors of KCHN2 3.1: Mutant qHTS. Potassium voltage-gated channel subfamily H member 2, brain isoform KCNH2 3.1 (human). U2OS KCNH2 3.1, thallium flux FluxOr; active compounds read low. activity change, % (tested at about 1.8 µM). 0.95% of 340,000 active;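 active means maximum activity change below -70%; inconclusive means maximum activity change from -70% to -50%; inactive means maximum activity change above -50%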;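 further: thallium influx rate constant from kinetic fluorescence after stimulation buffer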
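Thallium flux via FluxOr fluorescence (Red40 quencher, 45 min loading) in U2OS cells virally expressing the KCNH2 3.1 isoform (1.77 x 10^8 /mL virus, overnight at 37 C). Rate constants from 2-min kinetic reads post-stimulation, normalised to positive and negative controls.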
MCF10A rerep: A quantitative high throughput screen for small molecules that induce DNA re-replication in MCF 10a normal breast cells; MCF 10A DNA re-replication, Hoechst nuclear intensity, 48 h; Potency, µM (doses to about 46.1 µM), actives largely listed as activators; 2.9% of 350,000 active; further: nearly all actives have a fitted effect of over 50% in size
A number is an active result; n = inactive; u = inconclusive; x = no result shown; ! = a repeat was not active; [ ] = dose if it differs, or a comment. Unless noted, the call rests on the fitted dose curve; in most records, active means well fitted curve in the direction sought with a large enough effect; inconclusive means small, poorly fitted or top-dose-only effect, or another doubt; inactive means no such curve, though single readings can be large; an effect the other way counts as inactive or inconclusive.

SMILES	KCNH2 WT inh	KB-3-1 cytotox	KB-V1 MDR tox	SW480 rerep	KCNH2 3.1 block	MCF10A rerep
Cc1nc([N+](=O)[O-])cn1CC(=O)c1ccc2c(c1)OCCCO2	x	n	n	x	x	x
O=C(/C=C1\OCc2ccccc21)c1ccccc1	x	n	n	x	x	x
O=C(CCn1c(=O)[nH]c2ccsc2c1=O)N(CCc1ccccc1)Cc1ccccc1	n	u	21µM	n	n	n
CCOC(=O)c1ccc(Nc2nc3ccccc3n3c(C)nnc23)cc1	x	n	n	x	x	x
COCCNC(=S)Nc1ccc2nc(N3CCCC3)cc(C)c2c1	n	n	16.4µM	n	n	n
COc1ccc(-c2nc(SCC(=O)NC3CCCCC3)n[nH]2)cc1	n	u	u	16µM	n	u
CC(C)Oc1ccccc1NC(=O)CSc1nccn1C	n	n	n	u	n	n
COc1ccc2nc(C)cc(Sc3nc4ccccc4s3)c2c1	n	u	18µM	u	n	16µM
OC(COc1ccc(Cl)cc1Cl)CN1CCc2ccccc2C1 (stereo unspecified)	n	u	n	n	-72	u
CN(C)S(=O)(=O)N(CC(=O)Nc1ccc(S(=O)(=O)N2CCCC2)cc1)c1ccccc1	n	n	u	n	n	n
O=C(N/N=C/c1ccc(Cl)cc1Cl)c1n[nH]c2c1CCCC2	n	5.17µM	u	u	n	u
O=S(=O)(c1ccccc1C(F)(F)F)N1CCN(S(=O)(=O)c2ccccc2C(F)(F)F)CC1	n	n	n	n	n	n
O=C(C1=C[C@@H](c2ccccc2)C[C@@H](OCc2ccc(CO)cc2)O1)N1CCN(Cc2ccc3c(c2)OCO3)CC1	n	10µM	u	u	n	u
O=C(NCCOC(=O)c1ccc(Cl)cc1)c1cccnc1	n	n	n	n	n	3.7µM
Cc1ccccc1OCC(=O)Nc1nc(-c2ccncc2)cs1	n	n	15µM	n	n	n
O=C(COc1ccc(Br)cc1Cl)N1CCN(c2ncccn2)CC1	n	n	n	n	n	n
O=C(O)c1cc2cccc([N+](=O)[O-])c2[nH]1	x	n	n	x	x	x
Cc1cc(C)n(CCNC(=O)c2cc(COc3ccc4ncccc4c3)on2)n1	n	u	n	n	n	n
CCOC(=O)c1sc(NC(=O)c2ccco2)c(C#N)c1C	n	n	u	n	n	u
CSCCC(NC(=O)COc1ccccc1)C(=O)OCC(=O)c1ccccc1 (stereo unspecified)	n	n	n	n	n	n
CCOc1cc(/C=C2\C(=N)N3N=C(S(C)(=O)=O)SC3=NC2=O)ccc1OCCOc1cccc(OC)c1	n	n	n	n	n	23µM
N#CCCN(C(=O)COC(=O)COc1ccccc1Cc1ccccc1)c1ccccc1	n	n	n	n	n	n
N#Cc1ccc(/C=C\c2nccc3c2[nH]c2ccccc23)cc1	n	n	n	2.06µM	n	u
O=C(O)CC(CC(=O)O)c1ccsc1	n	n	n	n	n	n
CCCC1=NN2C(=N)/C(=C\c3cc(C)n(-c4cc(C)cc(C)c4)c3C)C(=O)N=C2S1	n	n	u	n	n	20.6µM
SMILES	KCNH2 WT inh	KB-3-1 cytotox	KB-V1 MDR tox	SW480 rerep	KCNH2 3.1 block	MCF10A rerep
Cc1ccc(NC(=S)NC(=O)c2c(-c3ccccc3Cl)noc2C)cc1	n	n	21µM	n	n	n
COc1cccc(-n2c(-c3cccc(F)c3)nc3c(cnn3-c3ccc(C)cc3)c2=O)c1	x	n	u	x	x	x
CC(C(Sc1ccccc1N)c1ccccc1)[N+](=O)[O-] (stereo unspecified)	n	12µM	n	n	n	u
COc1ccc(Cn2nnc3c(=O)[nH]c(C4CCCN(C(=O)c5ccccc5Cl)C4)nc32)cc1OC (stereo unspecified)	x	n	n	x	x	x
O=C1Nc2ccccc2/C1=N/N=C/c1cccc(O)c1	n	n	n	n	n	n
CC(C)(C)c1ccc(C(=O)C2CC2)cc1	n	n	n	x	n	x
CCN1CCN(C(=O)CCc2nnc(CCc3ccccc3OC)o2)[C@@H](C)C1=O	n	n	n	n	n	n
CCn1nnnc1-c1ccc(OC)c(S(=O)(=O)Nc2ccc(S(N)(=O)=O)cc2)c1	n	n	n	n	n	n[9.22 µM]
CSCCC(NC(=O)C1CCC(C)CC1)C(=O)N1CCN(c2ccccn2)CC1 (stereo unspecified)	n	n	u	n	n	n
COc1cccc(-n2nnnc2SCC(=O)N2CCCc3ccccc32)c1	n	n	n	12µM	n	u
COc1ccc(OC)c(NC(=O)Cn2c(=O)n(CC3CCCO3)c(=O)c3cc(OC)c(OC)cc32)c1 (stereo unspecified)	n	n	n	n	n	n
CC[C@H](c1ccc(O)cc1)[C@@H](CC)c1ccc(O)cc1	x	x	x	n	x	11µM
COCCOC(=O)C1=C(C)NC(=S)NC1c1cccs1 (stereo unspecified)	n	n	u	n	-76	n
Cc1ccc(C(=O)COC(=O)CNC(=O)CNC(=O)c2ccc(C)cc2)cc1	n	n	n	n	-84.8	n
Cc1ccc(-n2c(Cl)c(Cl)nc(Cl)c2=O)cc1	n	u	n	8.2µM	n	1.84µM
CCOc1cc(C(=S)N2CCCCC2)ccc1OS(=O)(=O)c1ccc(Br)cc1	n	u	4.1µM	n	n	u
COc1ccc(OC)c(S(=O)(=O)N2CCC(C(=O)NC3CCCC3)CC2)c1	n	n	n	n	n	n
COc1ccc(-c2ccc3oc(-c4ccc(OC)cc4)c(C#CCO)c3c2)cc1	n	n	n	25.9µM	n	u
CCOc1ccc(CNC(=O)c2cccc(NC(=O)C3=C(C)OCCS3)c2)cc1	n	n	n	n	n	n
CCn1cc(C(=O)OCC(=O)Nc2cccc(S(=O)(=O)N3CCOCC3)c2)c(=O)c2ccc(C)nc21	u	n	8.2µM	n	n	n

From PubChem
